Reference: PubChem BioAssay (EPA / NIEHS)
Records with an inconclusive call do not appear. Activity calls are given as the source filed them. How the source made its calls, unless noted: active means hit-call score of the fitted dose curve at least 0.9, where 1 is the maximum; inactive means score below 0.9.

Assays:
[1] = target: human RAR-related Orphan Receptor gamma (RORg), RORC (gene 6097) (UniProt P51449); assay: ATG_RORg_TRANS: Attagene TRANS-FACTORIAL HepG2 Assay for human RAR-related Orphan Receptor gamma (RORg) (AID 2283011; active means hit-call score of the fitted dose curve at least 0.9, where 1 is the maximum)
Sequence of human RAR-related Orphan Receptor gamma (RORg), RORC (gene 6097) (P51449 whole entry, looked up, the tested form may be a part): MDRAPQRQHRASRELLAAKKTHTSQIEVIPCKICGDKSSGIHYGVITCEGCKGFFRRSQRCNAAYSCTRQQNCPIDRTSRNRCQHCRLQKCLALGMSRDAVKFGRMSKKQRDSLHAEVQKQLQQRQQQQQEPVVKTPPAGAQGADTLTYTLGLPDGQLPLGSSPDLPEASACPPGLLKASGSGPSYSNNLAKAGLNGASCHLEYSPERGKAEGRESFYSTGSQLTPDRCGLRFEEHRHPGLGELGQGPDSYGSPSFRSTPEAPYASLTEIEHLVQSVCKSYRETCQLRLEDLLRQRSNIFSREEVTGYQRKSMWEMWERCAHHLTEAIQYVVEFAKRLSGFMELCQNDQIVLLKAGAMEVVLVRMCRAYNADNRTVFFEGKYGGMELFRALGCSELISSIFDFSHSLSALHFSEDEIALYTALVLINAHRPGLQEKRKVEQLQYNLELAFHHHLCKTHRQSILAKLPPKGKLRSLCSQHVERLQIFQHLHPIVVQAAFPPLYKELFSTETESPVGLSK
In short: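 HepG2 cells transiently transfected with GAL4-UAS reporter units and chimeric RORg-Gal4 construct; after 24 h chemical exposure, reporter mRNA measured by RT-PCR with fluorescent capillary electrophoresis, gain of signal fitted against DMSO.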

[2] = target: Retinoic acid receptor RXR-alpha (Homo sapiens) (UniProt P19793); assay: ATG_RXRa_TRANS: Attagene TRANS-FACTORIAL HepG2 Assay for human Retinoid X Receptor alpha (RXRa) (AID 2283012; active means hit-call score of the fitted dose curve at least 0.9, where 1 is the maximum)
Sequence of Retinoic acid receptor RXR-alpha (Homo sapiens) (P19793 whole entry, looked up, the tested form may be a part): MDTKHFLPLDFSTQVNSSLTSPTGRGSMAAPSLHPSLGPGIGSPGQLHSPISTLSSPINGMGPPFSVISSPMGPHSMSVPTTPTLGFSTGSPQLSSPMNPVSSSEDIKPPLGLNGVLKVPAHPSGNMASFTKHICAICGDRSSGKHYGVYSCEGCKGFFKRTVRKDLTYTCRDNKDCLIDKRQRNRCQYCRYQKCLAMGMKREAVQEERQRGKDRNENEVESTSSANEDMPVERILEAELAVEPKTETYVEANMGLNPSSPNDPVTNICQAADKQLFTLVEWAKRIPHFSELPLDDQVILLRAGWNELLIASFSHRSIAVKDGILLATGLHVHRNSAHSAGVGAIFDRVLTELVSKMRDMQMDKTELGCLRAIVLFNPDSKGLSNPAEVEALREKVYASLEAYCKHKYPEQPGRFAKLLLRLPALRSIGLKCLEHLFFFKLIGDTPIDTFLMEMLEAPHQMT
In short: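 Transient transfection of human HepG2 with multiple GAL4-UAS reporter constructs; 24 h compound exposure; total RNA isolated, reverse-transcribed, PCR-amplified, 6-FAM labelled, HpaI-cut, resolved by capillary electrophoresis. Positive-direction fit versus DMSO.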

[3] = target: human Retinoid X Receptor beta (RXRb), RXRB (gene 6257) (UniProt P28702); assay: ATG_RXRb_TRANS: Attagene TRANS-FACTORIAL HepG2 Assay for human Retinoid X Receptor beta (RXRb) (AID 2283013; active means hit-call score of the fitted dose curve at least 0.9, where 1 is the maximum)
Sequence of human Retinoid X Receptor beta (RXRb), RXRB (gene 6257) (P28702 whole entry, looked up, the tested form may be a part): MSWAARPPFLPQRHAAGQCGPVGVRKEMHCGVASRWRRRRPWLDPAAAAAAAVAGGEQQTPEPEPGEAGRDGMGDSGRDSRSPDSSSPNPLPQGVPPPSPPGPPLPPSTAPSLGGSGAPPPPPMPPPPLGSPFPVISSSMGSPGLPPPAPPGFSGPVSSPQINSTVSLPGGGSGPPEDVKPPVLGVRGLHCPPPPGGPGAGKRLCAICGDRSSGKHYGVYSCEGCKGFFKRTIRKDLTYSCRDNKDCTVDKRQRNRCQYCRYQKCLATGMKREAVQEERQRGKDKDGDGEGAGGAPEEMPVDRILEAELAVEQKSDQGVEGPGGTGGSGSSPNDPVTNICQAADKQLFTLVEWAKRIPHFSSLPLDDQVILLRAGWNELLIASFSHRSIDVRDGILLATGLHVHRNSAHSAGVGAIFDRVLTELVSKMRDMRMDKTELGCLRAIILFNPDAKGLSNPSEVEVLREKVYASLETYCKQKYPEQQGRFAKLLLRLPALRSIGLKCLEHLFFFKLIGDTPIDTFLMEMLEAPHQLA
In short: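 Transfect HepG2 with GAL4-UAS multi-reporter constructs (chimeric NR-Gal4, TRANS format); dose compound 24 h; isolate RNA, RT-PCR, FAM primer extension, HpaI digest; quantify by capillary electrophoresis; positive direction vs DMSO.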

[4] = read-out: E-selectin (Homo sapiens) (UniProt P16581); assay: BSK_3C_Eselectin: BioMAP Diversity Plus: 3C Assay for Eselectin Biomarker Activity (AID 2283015); conditions: primary human endothelial cells (HUVEC); actives raise or lower the signal
In short: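 Primary human umbilical vein endothelial cells (3C system), read 24 h after compound addition; E-selectin measured by ELISA. Bidirectional curve fitting against DMSO baseline; cytotoxicity by parallel SRB total-protein staining.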

[5] = read-out: Monocyte Chemoattractant Protein-1 (MCP1), CCL2 (gene 6347); assay: BSK_3C_MCP1: BioMAP Diversity Plus: 3C Assay for Monocyte Chemoattractant Protein-1 (MCP1) Biomarker Activity (AID 2283017); conditions: primary human endothelial cells (HUVEC); actives raise or lower the signal
In short: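 Human umbilical vein endothelial cells (3C system) exposed to chemicals for 24 h; MCP-1 quantified by ELISA against the DMSO baseline with bidirectional fitting, and parallel SRB staining used to assess cytotoxicity.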

[6] = read-out: Monocyte Chemoattractant Protein-1 (MCP1), CCL2 (gene 6347); assay: BSK_4H_MCP1: BioMAP Diversity Plus: 4H Assay for Monocyte Chemoattractant Protein-1 (MCP1) Biomarker Activity (AID 2283018); conditions: primary human endothelial cells (HUVEC); actives raise or lower the signal
In short: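 ELISA read-out of MCP-1 from human vascular endothelial primary cells taken at 24 hours after compound exposure. Activity was fitted in both directions relative to DMSO, which served as negative control.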

[7] = read-out: Interleukin-8 (IL8), CXCL8 (gene 3576); assay: BSK_3C_IL8: BioMAP Diversity Plus: 3C Assay for Interleukin-8 (IL8) Biomarker Activity (AID 2283020); conditions: primary human endothelial cells (HUVEC); actives raise or lower the signal
In short: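 ELISA read-out of IL-8 from human umbilical vein endothelium, measured 24 h after chemical dosing. Activity is expressed relative to DMSO negative control, with both increases and decreases fitted.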

[8] = read-out: Monokine induced gamma interferon (MIG), CXCL9 (gene 4283); assay: BSK_3C_MIG: BioMAP Diversity Plus: 3C Assay for Monokine induced gamma interferon (MIG) Biomarker Activity (AID 2283021); conditions: primary human endothelial cells (HUVEC); actives raise or lower the signal;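 on AC50: MIG protein level measured by immunoassay in the treated endothelial cultures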
In short: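 Read-out is ELISA detection of MIG on human umbilical vein endothelial cells, taken 24 h after dosing. Gain or loss of signal was scored relative to DMSO controls using bidirectional curve fitting.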

[9] = target: human Vitamin D Receptor (VDR), VDR (gene 7421) (UniProt P11473); assay: ATG_VDR_TRANS: Attagene TRANS-FACTORIAL HepG2 Assay for human Vitamin D Receptor (VDR) (AID 2283022; active means hit-call score of the fitted dose curve at least 0.9, where 1 is the maximum)
Sequence of human Vitamin D Receptor (VDR), VDR (gene 7421) (P11473 whole entry, looked up, the tested form may be a part): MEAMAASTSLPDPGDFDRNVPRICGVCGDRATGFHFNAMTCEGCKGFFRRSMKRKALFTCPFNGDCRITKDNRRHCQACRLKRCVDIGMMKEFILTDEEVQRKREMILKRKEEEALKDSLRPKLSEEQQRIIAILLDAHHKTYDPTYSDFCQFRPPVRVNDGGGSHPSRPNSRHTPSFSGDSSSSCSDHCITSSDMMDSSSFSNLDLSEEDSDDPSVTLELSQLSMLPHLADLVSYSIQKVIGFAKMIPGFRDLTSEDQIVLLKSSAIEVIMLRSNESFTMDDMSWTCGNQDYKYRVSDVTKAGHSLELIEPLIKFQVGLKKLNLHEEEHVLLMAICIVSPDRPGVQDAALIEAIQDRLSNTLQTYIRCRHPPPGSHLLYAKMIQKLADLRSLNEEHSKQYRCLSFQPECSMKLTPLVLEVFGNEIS
In short: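 HepG2 cells were transiently transfected with GAL4-UAS reporter units and a chimeric VDR-Gal4 construct, then dosed for 24 hours. Reporter mRNA was quantified by RT-PCR, fluorescent labeling, HpaI digestion and capillary electrophoresis; gain of signal analysed vs DMSO.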

[10] = BSK_3C_SRB: Viability Assessment in the BioMAP Diversity Plus: 3C Assay (AID 2283023); conditions: primary human endothelial cells (HUVEC);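 further: fitted both ways against DMSO so a hit may be signal rise or drop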
In short: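 Human umbilical vein endothelial cells in the 3C system, treated 24 h. Total protein measured by 0.1% sulforhodamine B staining after 10% TCA fixation, read at 560 nm; bidirectional fit versus DMSO.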

[11] = read-out: Pselectin, SELP (gene 6403); assay: BSK_4H_Pselectin: BioMAP Diversity Plus: 4H Assay for Pselectin Biomarker Activity (AID 2283026); conditions: primary human endothelial cells (HUVEC); actives raise or lower the signal
In short: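 ELISA read-out of P-selectin on human umbilical vein endothelium after 24 h of dosing. Values derive from bidirectional fitting relative to DMSO. Parallel SRB protein staining flagged overt cytotoxicity.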

[12] = BSK_4H_SRB: Viability Assessment in the BioMAP Diversity Plus: 4H Assay (AID 2283027); conditions: primary human endothelial cells (HUVEC);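 further: cells exposed to compound for 24 h before staining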;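 on AC50: curves fitted both ways versus DMSO so AC50 may be loss or gain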
In short: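 Human umbilical vein endothelial cells, 24 h after chemical dosing; total protein measured by 0.1% sulforhodamine B staining after 10% TCA fixation, read at 560 nm. Bidirectional fitting against DMSO.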

[13] = BSK_BE3C_SRB: Viability Assessment in the BioMAP Diversity Plus: BE3C Assay (AID 2283028); conditions: primary human bronchial epithelial cells
In short: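 Human bronchial epithelial primary cells in confluent culture, 24 h after chemical dosing; total protein by 0.1% SRB staining after 10% TCA fixation, read at 560 nm. Bidirectional fitting versus DMSO baseline.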

[14] = target: human RAR-related Orphan Receptor beta (RORb), RORB (gene 6096) (UniProt Q92753); assay: ATG_RORb_TRANS: Attagene TRANS-FACTORIAL HepG2 Assay for human RAR-related Orphan Receptor beta (RORb) (AID 2283010; active means hit-call score of the fitted dose curve at least 0.9, where 1 is the maximum)
Sequence of human RAR-related Orphan Receptor beta (RORb), RORB (gene 6096) (Q92753 whole entry, looked up, the tested form may be a part): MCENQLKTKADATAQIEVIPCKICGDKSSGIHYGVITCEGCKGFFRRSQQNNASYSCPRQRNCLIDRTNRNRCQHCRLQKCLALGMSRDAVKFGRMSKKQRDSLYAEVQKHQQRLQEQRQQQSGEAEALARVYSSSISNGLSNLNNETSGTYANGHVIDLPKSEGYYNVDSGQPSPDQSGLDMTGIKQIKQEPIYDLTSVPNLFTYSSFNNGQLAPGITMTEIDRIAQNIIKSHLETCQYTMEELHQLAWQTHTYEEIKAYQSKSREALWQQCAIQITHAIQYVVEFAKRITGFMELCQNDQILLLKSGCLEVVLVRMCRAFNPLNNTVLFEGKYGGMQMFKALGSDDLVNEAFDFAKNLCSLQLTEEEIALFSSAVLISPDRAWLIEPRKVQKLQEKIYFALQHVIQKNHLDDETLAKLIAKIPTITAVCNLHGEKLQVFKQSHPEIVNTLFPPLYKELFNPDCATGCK
In short: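 Readout is reporter-gene mRNA induction, detected as fluorescence after RT-PCR and capillary electrophoresis, fitted for gain of signal against DMSO controls. Transiently transfected HepG2 liver cells carrying GAL4-UAS reporter constructs were treated for 24 hours.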

[15] = target: human Thyroid Receptor alpha (THRa1), THRA (gene 7067) (UniProt P10827); assay: ATG_THRa1_TRANS: Attagene TRANS-FACTORIAL HepG2 Assay for human Thyroid Receptor alpha (THRa1) (AID 2283014; active means hit-call score of the fitted dose curve at least 0.9, where 1 is the maximum)
Sequence of human Thyroid Receptor alpha (THRa1), THRA (gene 7067) (P10827 whole entry, looked up, the tested form may be a part): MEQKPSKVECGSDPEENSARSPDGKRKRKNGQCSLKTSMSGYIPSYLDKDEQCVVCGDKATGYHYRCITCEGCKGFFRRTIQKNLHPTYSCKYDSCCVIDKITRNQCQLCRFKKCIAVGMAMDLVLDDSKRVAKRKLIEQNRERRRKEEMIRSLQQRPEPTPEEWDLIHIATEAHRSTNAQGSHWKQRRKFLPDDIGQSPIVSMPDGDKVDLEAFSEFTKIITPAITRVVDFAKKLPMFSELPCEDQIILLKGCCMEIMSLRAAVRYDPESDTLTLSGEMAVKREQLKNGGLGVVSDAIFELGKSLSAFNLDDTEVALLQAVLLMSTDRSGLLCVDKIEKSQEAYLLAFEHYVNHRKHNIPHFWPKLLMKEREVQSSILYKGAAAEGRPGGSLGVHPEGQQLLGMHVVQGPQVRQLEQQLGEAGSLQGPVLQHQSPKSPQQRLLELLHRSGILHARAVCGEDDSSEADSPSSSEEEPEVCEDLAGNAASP
In short: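 HepG2 cells transiently transfected with chimeric NR-Gal4 and GAL4-UAS reporter units, dosed 24 h. Reporter mRNA quantified by RT-PCR, fluorescent labeling, HpaI digestion and capillary electrophoresis; gain-of-signal fit versus DMSO.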

[16] = read-out: Interleukin-1 alpha (IL1a), IL1A (gene 3552); assay: BSK_BE3C_IL1a: BioMAP Diversity Plus: BE3C Assay for Interleukin-1 alpha (IL1a) Biomarker Activity (AID 2283016); conditions: primary human bronchial epithelial cells; actives raise or lower the signal
In short: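 BE3C primary human bronchial epithelium; cpd 24 h; IL-1a by ELISA; bidirectional fit vs DMSO; parallel SRB (0.1% SRB, 10% TCA fix, 560 nm) for cytotoxicity.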

[17] = read-out: Matrix Metallopeptidase 1 (MMP1), MMP1 (gene 4312); assay: BSK_BE3C_MMP1: BioMAP Diversity Plus: BE3C Assay for Matrix Metallopeptidase 1 (MMP1) Biomarker Activity (AID 2283024); conditions: primary human bronchial epithelial cells; actives raise or lower the signal
In short: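 Human bronchial epithelial cells (BE3C system) exposed to compound for 24 h; MMP1 then quantified by ELISA. Activity was fitted in both directions relative to DMSO.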

[18] = BSK_3C_Vis: BioMAP Diversity Plus: 3C Assay for Morphology Visualization (AID 2283025); conditions: primary human endothelial cells (HUVEC);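 further: fitted both ways so gain or loss versus DMSO counts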;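 on AC50: light microscopy image of cell morphology used as background control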
In short: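 Chemicals were added to primary human umbilical vein endothelium, cells were incubated 24 h, and morphology was then visualized by light microscopy. Gain or loss of signal was fitted bidirectionally relative to DMSO.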

[19] = read-out: Thrombomodulin, THBD (gene 7056); assay: BSK_3C_Thrombomodulin: BioMAP Diversity Plus: 3C Assay for Thrombomodulin Biomarker Activity (AID 2283029); conditions: primary human endothelial cells (HUVEC); actives raise or lower the signal
In short: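 Read-out is ELISA of thrombomodulin on human umbilical vein endothelium 24 h after chemical dosing. Gain or loss of signal is scored relative to DMSO. Overt cytotoxicity is checked in parallel cultures by sulforhodamine B staining.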

[20] = read-out: Human Leukocyte Antigen - DR isotype (HLADR), HLA-DRA (gene 3122); assay: BSK_3C_HLADR: BioMAP Diversity Plus: 3C Assay for Human Leukocyte Antigen - DR isotype (HLADR) Biomarker Activity (AID 2283019); conditions: primary human endothelial cells (HUVEC); actives raise or lower the signal;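 further: ELISA of cell-surface HLA-DR on HUVEC 24 h after dosing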
In short: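 HUVEC monoculture, HLA-DR measured by ELISA 24 h after chemical dosing. Fitted bidirectionally against DMSO baseline; parallel SRB staining assessed cytotoxicity, with 3C proliferation read by SRB at 48 h.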

Measured: AC50

Sequence of E-selectin (Homo sapiens) (P16581 whole entry, looked up): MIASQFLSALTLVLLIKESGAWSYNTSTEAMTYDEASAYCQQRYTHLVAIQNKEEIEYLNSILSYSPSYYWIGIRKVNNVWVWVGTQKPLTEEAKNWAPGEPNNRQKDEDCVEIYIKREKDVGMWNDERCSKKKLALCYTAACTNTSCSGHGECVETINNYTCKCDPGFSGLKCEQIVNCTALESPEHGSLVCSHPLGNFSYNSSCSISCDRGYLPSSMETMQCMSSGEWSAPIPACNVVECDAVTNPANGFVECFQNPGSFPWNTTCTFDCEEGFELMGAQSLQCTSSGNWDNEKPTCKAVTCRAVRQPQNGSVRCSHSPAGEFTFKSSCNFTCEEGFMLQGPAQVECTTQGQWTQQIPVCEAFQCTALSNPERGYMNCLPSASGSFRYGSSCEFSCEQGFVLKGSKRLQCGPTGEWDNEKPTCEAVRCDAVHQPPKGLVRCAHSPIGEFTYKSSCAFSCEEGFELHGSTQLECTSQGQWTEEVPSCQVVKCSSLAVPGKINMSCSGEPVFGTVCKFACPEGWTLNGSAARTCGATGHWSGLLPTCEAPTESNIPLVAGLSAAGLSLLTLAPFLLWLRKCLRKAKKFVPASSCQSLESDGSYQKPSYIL

O=C(O)C(F)(F)C(F)(F)C(F)(F)OC(F)(C(F)(F)F)C(F)(F)F
not listed: [14] | [15] | [16] | [17] | [18] | [19] | [20]
inactive: all other assays above

C[C@]12CC[C@H]3C(=CCc4cc(O)ccc43)[C@@H]1CCC2=O
not listed: [1] | [2] | [3] | [20]
inactive: all other assays above

NC(=O)C(F)(F)C(F)(F)C(F)(F)C(F)(F)C(N)=O
not listed: [1] | [2] | [3] | [10] | [18] | [20]
inactive: all other assays above

O=C1c2c(O)ccc(Nc3ccc(CCO)cc3)c2C(=O)c2c([N+](=O)[O-])ccc(O)c21
active: [15] 30 µM | [4] 4.35 µM | [6] 30.4 µM | [8] 34.2 µM | [18] 15.4 µM | [11] 20 µM | [12] 31.3 µM
inactive: [1] | [2] | [5] | [7] | [13]

CCC/C=C/CO
inactive: [14] | [3]

O=C(O)CCC(F)(F)C(F)(F)C(F)(F)F
not listed: [1] | [2] | [15] | [17] | [18] | [19]
inactive: all other assays above

O=S(=O)(OCC(F)(F)F)C(F)(F)C(F)(F)C(F)(F)C(F)(F)F
not listed: [10] | [14] | [15] | [16] | [18] | [20]
inactive: all other assays above

CCc1cc(Cc2cc(CC)c(N)c(CC)c2)cc(CC)c1N
inactive: [14] | [9]

CCN(CC)c1ccc(C=O)cc1
not listed: [1] | [2] | [10] | [16] | [17] | [19] | [20]
inactive: all other assays above
